From PubChem BioAssay
Activity calls are given as the source filed them.

Columns and labels:
[1] = binders of probe aFSTL3 on microarray, primary screen, stem cell growth factor project, biochemical, small-molecule microarray, fluorescence 635/667 (AID 1064); settings: higher = more signal;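 note: measures binding of the biotinylated anti-FSTL3 antibody to printed compounds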
[2] = binders from COS7 lysate, DM2A8 probe, primary screen, torsin A project, cell lysate, small-molecule microarray, fluorescence 635/667 (AID 1065); settings: higher = more signal, COS7 lysate expressing mutant human TOR1A
[3] = binders of probe aFGF2 on microarray, primary screen, stem cell growth factor project, biochemical, small-molecule microarray, fluorescence 635/667 (AID 1067); settings: higher = more signal;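 note: measures binding of biotinylated aFGF2 protein to printed compounds on slides; z-score merges feature fluorescence and signal-to-noise across triplicate slides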
[4] = binders of probe aFGF10 on microarray, primary screen, stem cell growth factor project, biochemical, small-molecule microarray, fluorescence 635/667 (AID 1071); settings: higher = more signal;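 note: score merges 667 nm spot intensity and signal to noise from triplicate slides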
[5] = target: Neurogenic locus notch homolog protein 2 (Homo sapiens) (UniProt Q04721); assay: Notch2 binders on small-molecule microarrays, primary screen, biochemical, small-molecule microarray, 635 nm fluorescence, stem cell growth factors (AID 1073); settings: Notch2 binding, higher = more signal
[6] = target: Pro-neuregulin-1, membrane-bound isoform (Homo sapiens) (UniProt Q02297); assay: NRG1 binders on small-molecule microarrays, primary screen, psychiatric disease protein project, biochemical, small-molecule microarray, fluorescence 635/667 (AID 1075); settings: NRG1 binding, 635 nm fluorescence, higher = more signal;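 note: score combines 667 nm spot fluorescence with signal to noise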
[7] = system: Neuregulin-1 EGF-like domain; assay: binders of neuregulin-1 EGF-like domain, primary screen, biochemical, small-molecule microarray, 635 nm fluorescence (AID 1081); settings: small-molecule microarray binding, higher = more signal;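 note: binding of the protein to compounds printed on small-molecule microarray slides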
[8] = FRG1 promoter luciferase signal modulators, primary screen, FRG1 inhibition for FSHD, cell-based, C2C12 myotubes, firefly/Renilla luciferase, luminescence (AID 1084); settings: higher = more signal, called active from +8 up or from −8 down
[9] = binders of probe aFST on microarray, primary screen, stem cell growth factor project, biochemical, small-molecule microarray, fluorescence 635/667 (AID 1086); settings: higher = more signal;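 note: score merges 667 nm fluorescence with signal-to-noise of each printed compound spot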
[10] = binders of probe aHhip on microarray, primary screen, stem cell growth factor project, biochemical, small-molecule microarray, fluorescence 635/667 (AID 1087); settings: higher = more signal;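 note: score merges spot fluorescence at 667nm with spot signal to noise ratio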
[11] = system: PRMT1 (protein arginine N-methyltransferase 1); assay: PRMT1 binders on small-molecule microarrays, primary screen, biochemical, small-molecule microarray, 635 nm fluorescence (AID 1088); settings: small-molecule microarray binding, higher = more signal;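 note: binding of Prmt1 protein to compounds spotted on small-molecule microarray slides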
[12] = yeast growth modulation, basal conditions, primary screen, YJM789 clinical isolate, OD600, 24 h (AID 1089);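 note: growth of clinical yeast isolate S. cerevisiae YJM 789 seeded 1000 cells per well; test concentration not given here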; settings: S. cerevisiae YJM789 growth, higher = more signal, called active from +8 up or from −8 down
[13] = fission yeast growth modulation, primary screen, strain 972, OD600, 24 h, no modulator (AID 1090);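 note: basal condition with compound alone and no growth modifier present; test concentration not given here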; settings: S. pombe 972 growth, higher = more signal, called active from +8 up or from −8 down
[14] = S. cerevisiae growth modulation with rapamycin, primary screen, strain BY4716, OD600, 96 h (AID 1091); settings: higher = more signal, called active from +8 up or from −8 down; note: test concentration not given here
[15] = target: Torsin-1A-interacting protein 2 (Homo sapiens) (UniProt Q8NFQ8); assay: LULL1 binders on small-molecule microarray, primary screen, cell lysate, human LULL1 lysate, 635/667 nm fluorescence (AID 1092); settings: hLULL1 lysate binding, 635 nm fluorescence, higher = more signal;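 note: probe is lysate of COS7 cells overexpressing human LULL1; score merges per-feature 667 nm fluorescence with signal-to-noise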
[16] = E. coli growth modulation, two-sided OD650, primary screen, E. coli filamentation project, strain DRC41, 24 h (AID 1093); settings: OD650, 24 h, higher = more signal, called active from +8 up or from −8 down;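 note: MC1000 strain lacking acrAB efflux and sulA so SOS filamentation is blocked; test concentration not given here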
[17] = small-molecule microarray binders of probe aLefty2, primary screen, biochemical, biotinylated probe, 635/667 nm fluorescence (AID 1094); settings: higher = more signal;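 note: score merges spot fluorescence near 667 nm with spot signal-to-noise ratio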
[18] = system: Noggin (protein binding on small-molecule microarray); assay: Noggin binders on small-molecule microarray, primary screen, biochemical, 635/667 nm fluorescence (AID 1095); settings: 635 nm fluorescence, higher = more signal;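 note: score merges 667 nm feature fluorescence with signal to noise over triplicate slides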
[19] = target: Neurogenic locus notch homolog protein 3 (Homo sapiens) (UniProt Q9UM47); assay: NOTCH3 binders on small-molecule microarray, primary screen, biochemical, 635/667 nm fluorescence (AID 1096); settings: NOTCH3 binding, 635 nm fluorescence, higher = more signal
[20] = small-molecule microarray binders of probe aEGFR, primary screen, biochemical, biotinylated probe, 635/667 nm fluorescence (AID 1097); settings: higher = more signal;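 note: probe is a biotinylated anti-EGFR antibody binding compounds printed on slides; score combines fluorescence near 667 nm and signal to noise of each spot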

Chain of Neurogenic locus notch homolog protein 2 (Homo sapiens) (Q04721 whole entry, looked up, canonical isoform): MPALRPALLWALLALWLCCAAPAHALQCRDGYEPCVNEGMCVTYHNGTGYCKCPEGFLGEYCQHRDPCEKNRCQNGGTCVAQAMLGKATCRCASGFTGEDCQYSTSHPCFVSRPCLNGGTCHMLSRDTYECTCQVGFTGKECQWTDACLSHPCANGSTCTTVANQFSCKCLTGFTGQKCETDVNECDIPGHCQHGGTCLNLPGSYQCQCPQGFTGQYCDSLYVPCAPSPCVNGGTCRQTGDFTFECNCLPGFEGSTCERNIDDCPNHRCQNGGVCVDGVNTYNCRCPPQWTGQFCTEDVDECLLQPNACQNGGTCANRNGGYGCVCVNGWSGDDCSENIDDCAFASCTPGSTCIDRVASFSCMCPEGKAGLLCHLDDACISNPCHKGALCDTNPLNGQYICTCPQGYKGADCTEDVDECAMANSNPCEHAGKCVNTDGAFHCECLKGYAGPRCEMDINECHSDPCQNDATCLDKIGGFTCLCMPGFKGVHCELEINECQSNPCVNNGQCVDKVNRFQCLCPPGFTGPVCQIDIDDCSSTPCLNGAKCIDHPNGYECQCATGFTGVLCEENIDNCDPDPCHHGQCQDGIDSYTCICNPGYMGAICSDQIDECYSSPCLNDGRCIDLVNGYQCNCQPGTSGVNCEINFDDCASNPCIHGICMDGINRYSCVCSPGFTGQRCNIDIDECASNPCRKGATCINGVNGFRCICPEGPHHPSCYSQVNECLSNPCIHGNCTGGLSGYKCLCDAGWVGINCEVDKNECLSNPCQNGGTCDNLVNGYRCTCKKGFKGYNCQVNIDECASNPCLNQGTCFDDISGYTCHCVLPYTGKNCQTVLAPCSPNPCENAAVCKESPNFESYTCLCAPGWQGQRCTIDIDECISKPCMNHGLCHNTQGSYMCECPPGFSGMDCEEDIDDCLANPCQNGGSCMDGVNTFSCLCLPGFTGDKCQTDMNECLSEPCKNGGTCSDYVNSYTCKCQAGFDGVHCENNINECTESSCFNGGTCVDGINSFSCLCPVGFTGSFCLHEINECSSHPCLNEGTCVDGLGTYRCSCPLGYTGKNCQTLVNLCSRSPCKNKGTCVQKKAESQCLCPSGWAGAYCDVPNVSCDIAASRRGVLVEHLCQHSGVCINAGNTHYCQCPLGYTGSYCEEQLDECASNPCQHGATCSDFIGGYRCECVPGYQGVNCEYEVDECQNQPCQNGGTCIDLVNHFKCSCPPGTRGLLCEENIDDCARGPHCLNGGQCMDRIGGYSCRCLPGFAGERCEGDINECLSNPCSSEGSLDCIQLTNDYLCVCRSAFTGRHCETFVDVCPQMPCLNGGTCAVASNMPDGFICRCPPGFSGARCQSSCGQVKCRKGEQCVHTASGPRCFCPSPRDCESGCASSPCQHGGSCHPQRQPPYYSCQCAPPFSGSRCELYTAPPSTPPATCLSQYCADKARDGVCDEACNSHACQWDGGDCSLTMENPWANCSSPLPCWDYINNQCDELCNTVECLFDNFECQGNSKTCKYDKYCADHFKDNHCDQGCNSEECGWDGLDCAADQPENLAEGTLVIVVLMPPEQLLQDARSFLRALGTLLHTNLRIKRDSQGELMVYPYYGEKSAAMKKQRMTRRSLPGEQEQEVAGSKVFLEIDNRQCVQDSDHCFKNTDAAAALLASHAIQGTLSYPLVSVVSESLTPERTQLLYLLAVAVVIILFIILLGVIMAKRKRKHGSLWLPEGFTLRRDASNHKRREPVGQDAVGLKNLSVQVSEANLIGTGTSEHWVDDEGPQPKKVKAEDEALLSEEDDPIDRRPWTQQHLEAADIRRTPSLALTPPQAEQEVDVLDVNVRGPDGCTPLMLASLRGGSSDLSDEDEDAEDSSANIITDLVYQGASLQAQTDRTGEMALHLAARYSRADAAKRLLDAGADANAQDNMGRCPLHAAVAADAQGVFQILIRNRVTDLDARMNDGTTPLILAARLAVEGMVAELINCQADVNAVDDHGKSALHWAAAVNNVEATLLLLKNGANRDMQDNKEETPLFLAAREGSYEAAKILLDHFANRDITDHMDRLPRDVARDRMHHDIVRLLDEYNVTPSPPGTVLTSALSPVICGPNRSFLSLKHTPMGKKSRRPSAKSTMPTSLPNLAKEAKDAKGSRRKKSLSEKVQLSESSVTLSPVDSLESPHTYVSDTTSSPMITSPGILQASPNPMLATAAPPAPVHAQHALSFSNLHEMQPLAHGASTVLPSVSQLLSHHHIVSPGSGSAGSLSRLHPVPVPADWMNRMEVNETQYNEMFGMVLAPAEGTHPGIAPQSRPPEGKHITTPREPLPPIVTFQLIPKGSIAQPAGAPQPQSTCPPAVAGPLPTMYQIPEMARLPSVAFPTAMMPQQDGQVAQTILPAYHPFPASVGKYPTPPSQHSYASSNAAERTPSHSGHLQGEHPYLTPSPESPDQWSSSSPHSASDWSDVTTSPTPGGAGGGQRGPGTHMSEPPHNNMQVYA
Chain of Neurogenic locus notch homolog protein 3 (Homo sapiens) (Q9UM47 whole entry, looked up): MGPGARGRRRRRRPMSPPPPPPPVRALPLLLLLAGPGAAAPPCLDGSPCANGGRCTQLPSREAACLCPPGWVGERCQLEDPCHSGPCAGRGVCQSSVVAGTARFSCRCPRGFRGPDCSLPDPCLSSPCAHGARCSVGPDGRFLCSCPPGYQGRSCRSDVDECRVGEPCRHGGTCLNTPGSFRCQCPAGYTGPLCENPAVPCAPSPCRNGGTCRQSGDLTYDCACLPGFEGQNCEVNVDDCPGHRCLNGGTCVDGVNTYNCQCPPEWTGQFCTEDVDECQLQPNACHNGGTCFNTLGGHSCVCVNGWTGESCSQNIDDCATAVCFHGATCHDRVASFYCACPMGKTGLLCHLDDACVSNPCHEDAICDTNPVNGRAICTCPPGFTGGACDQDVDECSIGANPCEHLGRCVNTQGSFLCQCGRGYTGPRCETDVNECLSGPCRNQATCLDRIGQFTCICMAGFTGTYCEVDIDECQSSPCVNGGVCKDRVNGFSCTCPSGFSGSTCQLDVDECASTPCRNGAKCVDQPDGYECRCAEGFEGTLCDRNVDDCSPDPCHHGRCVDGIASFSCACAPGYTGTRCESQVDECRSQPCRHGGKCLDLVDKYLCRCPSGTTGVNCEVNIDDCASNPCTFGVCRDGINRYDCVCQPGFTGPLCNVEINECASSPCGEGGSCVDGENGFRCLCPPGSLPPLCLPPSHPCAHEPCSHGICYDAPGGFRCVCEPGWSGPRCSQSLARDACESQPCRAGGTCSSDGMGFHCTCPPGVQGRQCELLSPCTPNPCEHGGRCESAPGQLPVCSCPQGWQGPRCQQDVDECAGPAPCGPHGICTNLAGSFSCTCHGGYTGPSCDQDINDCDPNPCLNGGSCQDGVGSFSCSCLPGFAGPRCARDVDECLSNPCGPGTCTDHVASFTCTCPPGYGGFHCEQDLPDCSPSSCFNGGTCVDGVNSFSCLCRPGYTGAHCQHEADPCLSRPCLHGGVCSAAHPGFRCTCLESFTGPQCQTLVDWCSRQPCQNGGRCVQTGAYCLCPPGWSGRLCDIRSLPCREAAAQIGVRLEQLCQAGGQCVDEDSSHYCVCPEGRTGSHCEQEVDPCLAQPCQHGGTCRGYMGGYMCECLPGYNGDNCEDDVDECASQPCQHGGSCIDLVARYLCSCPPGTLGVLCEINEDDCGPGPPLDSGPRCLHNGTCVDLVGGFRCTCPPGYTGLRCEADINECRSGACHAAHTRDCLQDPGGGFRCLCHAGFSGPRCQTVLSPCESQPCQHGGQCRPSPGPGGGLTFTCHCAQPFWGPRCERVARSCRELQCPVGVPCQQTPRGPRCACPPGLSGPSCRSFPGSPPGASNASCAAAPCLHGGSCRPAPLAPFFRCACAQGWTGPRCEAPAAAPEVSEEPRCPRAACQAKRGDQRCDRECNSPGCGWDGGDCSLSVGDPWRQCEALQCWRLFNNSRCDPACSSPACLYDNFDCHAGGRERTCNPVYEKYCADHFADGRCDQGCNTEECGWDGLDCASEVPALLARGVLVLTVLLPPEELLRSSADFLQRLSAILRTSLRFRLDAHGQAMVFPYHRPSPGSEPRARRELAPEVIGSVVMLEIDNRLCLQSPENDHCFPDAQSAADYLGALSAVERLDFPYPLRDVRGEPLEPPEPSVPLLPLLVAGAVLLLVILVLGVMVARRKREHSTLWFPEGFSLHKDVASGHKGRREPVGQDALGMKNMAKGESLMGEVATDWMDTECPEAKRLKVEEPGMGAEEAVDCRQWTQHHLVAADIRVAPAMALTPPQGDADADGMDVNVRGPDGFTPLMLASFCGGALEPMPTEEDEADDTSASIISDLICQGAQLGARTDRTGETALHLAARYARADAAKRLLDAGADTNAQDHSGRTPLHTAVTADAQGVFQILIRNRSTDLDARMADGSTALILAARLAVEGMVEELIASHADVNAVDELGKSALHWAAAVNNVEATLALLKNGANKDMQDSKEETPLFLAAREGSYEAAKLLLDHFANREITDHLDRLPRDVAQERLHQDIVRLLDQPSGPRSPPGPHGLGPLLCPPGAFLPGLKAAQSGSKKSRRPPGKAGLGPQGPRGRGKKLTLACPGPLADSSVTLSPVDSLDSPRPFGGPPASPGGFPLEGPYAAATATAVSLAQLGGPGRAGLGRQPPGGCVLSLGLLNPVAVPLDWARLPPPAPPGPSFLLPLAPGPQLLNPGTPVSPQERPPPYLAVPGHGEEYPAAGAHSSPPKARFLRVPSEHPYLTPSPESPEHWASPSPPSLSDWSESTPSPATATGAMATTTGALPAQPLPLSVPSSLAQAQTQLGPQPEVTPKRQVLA

Structure (SMILES) | composite z-score [1] | composite z-score [2] | composite z-score [3] | composite z-score [4] | composite z-score [5] | composite z-score [6] | composite z-score [7] | z-score [8] | composite z-score [9] | composite z-score [10] | composite z-score [11] | z-score [12] | z-score [13] | z-score [14] | composite z-score [15] | z-score [16] | composite z-score [17] | composite z-score [18] | composite z-score [19] | composite z-score [20]
CCOC(=O)CCN1C(=O)[C@H]2[C@H]3[C@H](O)[C@H](O)CC(=NOCC(C)C)[C@H]3CC[C@H]2C1=O | 0.185 | 0.0849 | -0.0232 | 0.125 | -0.131 | -0.312 | 0.176 | 0.813 (inactive) | 0.349 | -0.264 | -0.309 | 0.199 (inactive) | 0.307 (inactive) | 0.0797 (inactive) | 0.22 | 0.251 (inactive) | 0.096 | 0.109 | -0.0186 | -0.15
CC(CCN1CCCCc2nc(C)c(C)cc21)=NOC[C@@H](O)COCc1ccco1 | -0.471 | 2.6 | -0.242 | 0.0106 | 0.296 | -1.03 | 0.298 | -0.0255 (inactive) | 0.193 | 0.259 | 1.3 | -1.35 (inactive) | 0.527 (inactive) | -0.119 (inactive) | -0.58 | 0.742 (inactive) | -0.0042 | 1.21 | 0.876 | 0.592
Cc1cc2c(nc1C)CCCCN2CC(C)ON=C[C@@H](C)[C@H](OCc1ccccc1)C(C)C (stereo not given in full) | -0.0674 | -0.777 | -0.307 | -1.05 | -1.38 | -0.317 | -0.366 | -0.154 (inactive) | -0.514 | -0.0994 | -0.766 | -0.715 (inactive) | -14.4 (active) | 0.365 (inactive) | -1.02 | 0.162 (inactive) | -0.204 | -0.913 | -1.01 | -0.3
CC(C)=CCCC(C)=CCON=C1C[C@@H](O)[C@@H](O)[C@@H]2[C@@H]3C(=O)N(Cc4ccccc4)C(=O)[C@@H]3CC[C@H]12 | -0.402 | -0.0325 | -0.0263 | 0.734 | 0.686 | 0.774 | 1.06 | 0.134 (inactive) | 0.342 | -0.305 | 1.06 | -0.574 (inactive) | -1.58 (inactive) | -1.29 (inactive) | 1.94 | -0.128 (inactive) | -0.236 | 0.608 | 0.811 | -0.034
Cc1ccc(S(=O)(=O)NC(CCc2ccccc2)CC(=O)C(C)(C)C)cc1 (stereo not given) | -0.651 | 0.339 | -0.228 | 0.711 | 0.747 | 0.132 | 0.459 | -3.04 (inactive) | 0.195 | -0.261 | 1.09 | -1.18 (inactive) | -1.76 (inactive) | 0.269 (inactive) | 0.69 | 0.361 (inactive) | 0.422 | 0.409 | 1.14 | 0.045
COc1ccc(O[C@H]2C=C[C@@H](c3ccccc3)O[C@@H]2CON=CC[C@@H]2C=C[C@H](OC(C)=O)[C@@H](COC(C)=O)O2)cc1 | -0.142 | 0.0191 | -0.0667 | 0.138 | -0.265 | -0.364 | -0.216 | 1.01 (inactive) | 0.388 | -0.0994 | 0.15 | 0.507 (inactive) | 0.722 (inactive) | 0.721 (inactive) | 0.22 | 0.363 (inactive) | -0.107 | 0.691 | -0.22 | -0.0267
O=C1C[C@@H](O)[C@@H](O)[C@@H]2[C@@H]3C(=O)N(C[C@@H]4CCCO4)C(=O)[C@@H]3CC[C@H]12 | -0.469 | 0.207 | -0.0901 | 0.377 | 0.733 | 0.17 | 0.723 | -0.0616 (inactive) | 0.158 | -0.487 | 0.578 | 0.788 (inactive) | -0.563 (inactive) | 0.672 (inactive) | 0.493 | 0.701 (inactive) | -0.108 | 0.394 | 0.652 | -0.0118
CON=Cc1ccc(C(=O)N2[C@H](c3ccc(C)cc3)[C@@H](C)CC[C@H]2C(=O)OC)cc1 | -0.13 | 0.486 | -0.134 | 0.363 | 0.489 | 0.424 | 0.843 | 0.0346 (inactive) | 0.267 | -0.236 | 1.17 | -0.0099 (inactive) | -2 (inactive) | -0.637 (inactive) | 1.23 | 0.823 (inactive) | -0.293 | 0.292 | 0.772 | -0.262
COC(=O)[C@@H]1CC[C@@H](C)[C@H](c2ccc(Br)cc2)N1 | -0.364 | -0.0471 | -0.163 | 0.321 | 0.0422 | -0.303 | -0.356 | -1.02 (inactive) | -0.199 | -0.184 | 0.265 | 0.0156 (inactive) | -0.179 (inactive) | -0.116 (inactive) | -0.188 | 0.104 (inactive) | -0.0943 | 0.255 | -0.275 | -0.125
COC(=O)CC=C[C@@H](C)[C@@H](C=NO[C@@H](C)c1cc(-c2c(C)cc(C)cc2C)no1)NS(=O)(=O)c1ccc(C)cc1 | 1.38 | -0.498 | -0.144 | -1.29 | -1.06 | -0.647 | -0.631 | 0.295 (inactive) | -0.176 | -0.236 | -0.84 | -0.0649 (inactive) | 0.679 (inactive) | 0.905 (inactive) | -0.227 | -0.881 (inactive) | 0.0221 | -2.2 | -2.03 | -0.224
